DT40 TDP1 no CPT = qHTS for Inhibitors of human tyrosyl-DNA phosphodiesterase 1 (TDP1): qHTS in cells in absence of CPT; DT40 Tdp1-/- hTDP1 cells, no CPT, ATP luminescence, 48 h; Potency, µM (doses to about 46.2 µM), without a hit: at the top dose activity change, negative = growth inhibition, actives largely listed as inhibitors; 420,000 tested, 15% active; AID 686978, 2013; further: potency means the concentration at half of the fitted maximal effect; nearly all actives have a fitted effect of over 55% in size
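Growth of hTDP1-complemented DT40 Tdp1-knockout cells is measured by ATP luminescence after at least 48 hr compound exposure at 37 °C, with DMSO substituting for the 20 nM CPT used in the parallel screen.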
TDP1 cell CPT = DT40-hTDP1 cell growth loss with CPT; Potency, µM (top dose mostly 46.2 µM), for the others: at the top dose activity change, negative = growth inhibition, actives largely listed as inhibitors; 420,000 tested, 12% active; chicken DT40 Tdp1-/-;hTDP1 cells + 20 nM CPT, ATP luminescence, 48 h; further: potency means the concentration at half of the fitted maximal effect; nearly all actives have a fitted effect of over 55% in size
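Cell growth measured by CellTiter-Glo luminescence after a minimum 48 h, 37 C compound exposure with 20 nM CPT in Tdp1-knockout DT40 cells stably expressing hTDP1, seeded 400/well; qHTS titration format.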
IL-1B inflam inh = inflammasome signaling inhibition, IL-1 beta readout; THP-1 LPS/ATP IL-1B secretion, AlphaLISA, 16 h; stronger effect = lower value; 360,000 tested, 4.7% active; activity change, % at 57.5 µM; in the data active means activity change below about -50%; inconclusive means mostly about -30% to -49%
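THP-1 cells pretreated 1 hr with compounds (up to 57.5 uM final), then stimulated with LPS (250 ng/mL final) plus ATP (1.25 mM final); secreted IL-1B measured by AlphaLISA after 16 hr, decreased signal indicating inhibition.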
HT1080 IDH1KD tx = kills HT-1080 cells with IDH1 knockdown; HT-1080 IDH1 knockdown viability, ATP luminescence, 48 h; Potency, µM (titrated, usually from 46.1 µM), without a hit: at the highest dose activity, negative = toxicity, usual class: cytotoxic; 360,000 tested, 2% active;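 further: potency means the concentration at half of the fitted maximal effect; 0% = DMSO wells and -100% = cell-free medium wells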
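In this qHTS, HT-1080 cells depleted of IDH1 are exposed for 48 h at 37 °C to compound titrations. Toxicity is scored from CellTiter-Glo luminescence, with DMSO as full viability and medium alone as none.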
HT1080-NT tox = kills 2HG-producing HT-1080-NT fibrosarcoma cells; Potency, µM (highest dose often 46.1 µM), without a hit: top-dose activity, negative = less viability, hits mostly cytotoxic; 360,000 tested, 1.6% active; HT-1080-NT fibrosarcoma viability, CellTiter-Glo ATP luminescence, 48 h;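 further: NT is the 2HG producing partner of a matched IDH1 knockdown line; potency means the concentration at half of the fitted maximal effect; 0% = DMSO-treated cells and -100% = media-only wells without cells; nearly all actives have a fitted effect of over 55% in size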
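Viability of the 2HG-overproducing fibrosarcoma line after 48 hours of compound exposure at 37 degrees C was determined by luminescence with CellTiter-Glo, and concentration-effect curves were then fitted and categorized.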
Active calls of the source: *; i = inactive; u = inconclusive; x = no result given; [ ] = another dose, or the depositor's remark. Shown are actives, neighbours in structure and some others; about 19% of the full set was active somewhere. Unless noted, the call rests on the fitted dose curve; in most records, active means well fitted curve in the direction sought with a large enough effect; inconclusive means small, poorly fitted or top-dose-only effect, or another doubt; inactive means no such curve, though single readings can be large; an effect the other way counts as inactive or inconclusive. Unless noted, on the % scale 0 is the no-effect control and ±100 the full control effect.

SMILES | DT40 TDP1 no CPT | TDP1 cell CPT | IL-1B inflam inh | HT1080 IDH1KD tx | HT1080-NT tox
Cc1cc2nc(CCN(C(=S)NCC3CCCO3)C3CCCC3)[nH]c2cc1C (stereo not given) | u | u | -52.4* | 4.1% | 8.3%
Cc1ccc(C2=CN(Cc3ccccc3)CCC2=O)cc1 | u | 20.6µM* | -7.8 | -13.3% | 2.6%
Clc1ccc2c(NCc3ccccn3)ncnc2c1 | u | u | 39.3 | -4.8%[9.24 µM] | 4.2%
COc1ccc(-c2nc(NC(=O)C3CCN(c4nc5ccccc5o4)CC3)sc2C)cc1 | u | 16.4µM* | -27.0 | u | u
CCn1cc(C(=O)NCc2ccc(F)cc2)c(=O)c2cc(S(=O)(=O)N(C)C)ccc21 | u | -25.0% | x | x | x
Cc1cccc(C(=O)Nc2nc3c(s2)CCCC3)c1 | 18.4µM* | u | x | x | x
O=c1[nH]c2ccc(NCc3ccc(-c4ccccc4F)o3)cc2[nH]1 | 18.4µM* | 23.1µM* | x | x | x
COCCc1nn2c(=O)cc(COC(=O)c3ccc4c(c3)OCO4)nc2s1 | -13.8% | -1.9% | x | x | x
COc1ccc(C(=O)C(=O)c2ccc(OCCO)cc2)cc1 | -16.1% | -18.1% | 22.8 | 0.8% | 0.2%
CC(=O)c1cccc(NC(=S)NNC(=O)c2ccc(C)c([N+](=O)[O-])c2)c1 | 0.3% | -8.1% | -12.7 | -3.3% | -6.9%
Cc1ccc(-c2csc(N(CCO)CCCn3c(C(F)(F)F)nc4ccccc43)n2)cc1 | u | 20.6µM* | -3.3 | -14.6% | -14.2%
CCc1nc(N2CCCC2C(=O)O)c2oc3ccccc3c2n1 (stereo not given) | 3.4% | -4.6% | 12.9 | 4.2% | -0.8%
CN1CCN(C(=O)CCCN2C(=O)/C(=C/c3ccccc3)SC2=S)CC1 | 16.4µM* | 18.4µM* | -96.9* | u | u
COc1ccc([C@@H]2[C@@H](O)[C@H](O)[C@@H](C)N2C)cc1OC | -15.7%[9.04 µM] | -20.4%[9.04 µM] | x | x | x
Cc1cc(O)c(C)c2c1CC[C@H]1[C@H](C)C(=O)O[C@H]21 | -15.6%[9.04 µM] | 3.9%[9.04 µM] | x | x | x
Cc1cc(/C=c2/sc3nc4ccccc4n3c2=O)c(C)n1-c1ccccn1 | 18.4µM* | u | -57.7* | 6.3% | -19.6%
COc1cc(-c2coc3c(C(=O)NCc4ccncc4)cccc23)ccc1O | -90.6% | -98.8% | -67.3* | -11.6% | -7.6%
NC(=O)Nc1ccc(F)cc1 | -21.0% | 2.0% | 0.0 | 2.0% | 12.5%
CCOC(=O)[C@]12CCCC=C1N(Cc1ccco1)C(=O)[C@H](CC(=O)NCCc1ccccc1OC)C2 | u | u | -2.7 | 0.5% | 0.7%
CC(=O)c1cccc(OCc2cc(C(=O)N(C)C(C)c3ccccn3)no2)c1 (stereo not given) | u | u | i | -4.5% | 5.7%
OC(c1ccc(F)cc1)(C1CCCCC1)C(CN1CCOCC1)c1ccccc1 (stereo not given) | -28.7% | u | 9.3 | -0.1% | 7.1%
c1ccc(Cn2ccnc2C2OCCO2)cc1 | u | -3.7% | 22.9 | 9.9% | 3.4%
NCCCC[C@H]1CNC(=O)C(=O)N1CCc1cc(C(F)(F)F)cc(C(F)(F)F)c1 | -13.8% | 5.7% | 8.8 | 4.3% | 4.3%
O=C(Cn1nc(Cc2ccncc2)c2ccccc2c1=O)Nc1cccc(C(F)(F)F)c1 | 23.1µM* | u | x | x | x
CCc1ccc(CCC(=O)Nc2sc3c(c2C#N)CCCC3)o1 | 3.55µM* | 5.01µM* | 32.0 | 4.47µM* | 3.98µM*
Cc1ccc(CNC(=O)c2ccc(OCC3CCCO3)cc2)cc1 (stereo not given) | -3.7% | 1.3% | 24.6 | 7.8% | 6.7%
COc1ccccc1C(=O)Nc1ccnn1C1CCN(C2CCCCC2)CC1 | -10.4% | -13.5% | -0.3 | -1.2% | -3.5%
CC1(C(=O)NS(=O)(=O)c2ccccc2)CCN1C(=O)CCc1ccccc1 (stereo not given) | -11.0% | -42.4% | -8.2 | u | 8.0%

Bioassay records from PubChem.
